# Inconclusive results are not listed. Where a call stands in place of a potency, no number is given. Values without a mark were called inactive. The source made the active and inactive calls. The call rests on the fitted dose curve; in most records, active means well fitted cell-killing curve with a large enough effect; inconclusive means small, poorly fitted or top-dose-only effect; inactive means no such curve, though single readings can be large or run the other way.
# Legend:
# [1] = qHTS of pediatric cancer cell lines to identify multiple opportunities for drug repurposing: Primary screen for Rh30 cells (AID 1347107); further: nearly all actives have a fitted effect of over 75% in size
# Summary of the method: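 Viability after 48 h compound treatment at 37C, 500-1,000 cells/well, read as ATP luminescence with CellTiter-Glo. Primary screens used 11-point (MIPE, 0.78 nM-46 µM) or 8-point (NPC, 0.59 nM-46 µM) final concentrations; follow-up screens used 11-point dilutions.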
# [2] = qHTS of pediatric cancer cell lines to identify multiple opportunities for drug repurposing: Primary screen for Rh41 cells (AID 1347108);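 further: luminescence drop marks cytotoxic hits; nearly all actives have a fitted effect of over 70% in size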
# Summary of the method: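 Cells plated at 500-1,000/well in growth medium, compounds added after 5 h. MIPE tested at 11 points (from 0.78 nM), NPC at 8 points (from 0.59 nM). CellTiter-Glo luminescence after 48 h; concentration-response curves from primary screen.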
# Further: series mostly up to about 46 µM.
structure (smiles),measurement,setting,value
CC(=O)Nc1ccc(OC(=O)c2ccccc2OC(C)=O)cc1,Potency,[1],inactive
CCCCCCCC/C=C\CCCCCCCCN,Potency,[1],inactive
same,Potency,[2],inactive
CCCCc1cc2ccccc2c(OCCN(C)C)n1,Potency,[1],inactive
same,Potency,[2],inactive
CCOC(=O)c1ccc(N)cc1,Potency,[1],inactive
same,Potency,[2],inactive
CC(=O)O[C@]1(C(C)=O)CC[C@H]2[C@@H]3C=C(Cl)C4=CC(=O)CC[C@]4(C)[C@H]3CC[C@@]21C,Potency,[1],inactive
CCO[C@@H]1O[C@H](C(COCc2ccccc2)OCc2ccccc2)[C@H](OCc2ccccc2)[C@H]1O (stereo not given in full),Potency,[1],inactive
CCCCC(CC)COC(=O)/C=C/c1ccc(OC)cc1 (stereo not given),Potency,[1],inactive
OC[C@H]1O[C@@H]2O[C@H]3[C@H](O)[C@@H](O)[C@@H](O[C@H]4[C@H](O)[C@@H](O)[C@@H](O[C@H]5[C@H](O)[C@@H](O)[C@@H](O[C@H]6[C@H](O)[C@@H](O)[C@@H](O[C@H]7[C@H](O)[C@@H](O)[C@@H](O[C@H]8[C@H](O)[C@@H](O)[C@@H](O[C@H]1[C@H](O)[C@H]2O)O[C@@H]8CO)O[C@@H]7CO)O[C@@H]6CO)O[C@@H]5CO)O[C@@H]4CO)O[C@@H]3CO,Potency,[1],inactive
same,Potency,[2],inactive
Cc1cc2c(OCC(CNC(C)(C)C)OC(=O)c3ccccc3)cccc2[nH]1 (stereo not given),Potency,[1],inactive
CN1CCN(c2cc3c(cc2F)c(=O)c(C(=O)O)cn3-c2ccc(F)cc2)CC1,Potency,[1],inactive
same,Potency,[2],inactive
CCN1CCCC(OC(=O)C(c2ccccc2)c2ccccc2)C1 (stereo not given),Potency,[1],inactive
same,Potency,[2],inactive
C=C[C@H]1CN2CC[C@H]1C[C@@H]2[C@@H](O)c1ccnc2ccc(OC)cc12,Potency,[1],inactive
same,Potency,[2],inactive
CCN(CC)CCOC(=O)C1(c2ccccc2)CCCC1,Potency,[1],inactive
same,Potency,[2],inactive
CCCCNC(=O)NS(=O)(=O)c1ccc(N)cc1,Potency,[1],inactive
O=C(Nc1cccc(C2=NCCN2)c1)Nc1cccc(C2=NCCN2)c1,Potency,[1],inactive
same,Potency,[2],inactive
CC(=O)NCCCCCC(=O)O,Potency,[1],inactive
same,Potency,[2],inactive
Cc1ccc(-c2ncc(Cl)cc2-c2ccc(S(C)(=O)=O)cc2)cn1,Potency,[1],inactive
CC(C)CCCC(C)N (stereo not given),Potency,[1],inactive
same,Potency,[2],inactive
FC(F)(F)C(F)(F)C(F)(F)C(F)(F)C(F)(F)C(F)(F)C(F)(F)C(F)(F)Br,Potency,[1],inactive
same,Potency,[2],inactive
O=C(O)Cc1csc(-c2ccc(Cl)cc2)n1,Potency,[1],inactive
same,Potency,[2],inactive
C#C[C@]1(O)CC[C@H]2[C@@H]3CCc4cc(OC)ccc4[C@H]3CC[C@@]21C,Potency,[1],inactive
same,Potency,[2],inactive
O=C(NCCc1c[nH]c2ccccc12)c1cccnc1,Potency,[1],inactive
NC(=S)N/N=C/c1cccnc1,Potency,[1],inactive
O=C1C(CCS(=O)c2ccccc2)C(=O)N(c2ccccc2)N1c1ccccc1 (stereo not given),Potency,[1],inactive
same,Potency,[2],inactive
N[C@H](C(=O)O)[C@@H](O)c1ccc(O)c(O)c1,Potency,[1],inactive
same,Potency,[2],inactive
N=C(N)N1CCc2ccccc2C1,"activity change, negative = cytotoxic",[1],7.74% [at 4.84 µM]
same,"activity change, negative = cytotoxic",[2],1.21% [at 4.84 µM]
CCCc1ncc(C[n+]2ccccc2C)c(N)n1,Potency,[1],inactive
same,Potency,[2],inactive
C[C@@H](O)[C@H]1C(=O)N2C(C(=O)O)=C([C@H]3CCCO3)S[C@H]12,Potency,[1],inactive
same,Potency,[2],inactive
CC(=O)NO,Potency,[1],inactive
same,Potency,[2],inactive
C=C[C@H]1CN2CC[C@H]1C[C@H]2[C@H](O)c1ccnc2ccc(OC)cc12,Potency,[1],inactive
same,Potency,[2],inactive
COc1ccc(S(=O)(=O)N2c3ccc(Cl)cc3[C@@](O)(c3ccccc3Cl)[C@H]2C(=O)N2CCC[C@@H]2C(N)=O)cc1OC,Potency,[1],inactive
same,Potency,[2],inactive
CCCCCCCCCCCCCCCC(=O)O,Potency,[1],inactive
same,Potency,[2],inactive
N#CCC(=O)NN,Potency,[1],inactive
OC[C@H]1O[C@@H](Oc2ccc(O)cc2)[C@H](O)[C@@H](O)[C@@H]1O,Potency,[1],inactive
same,Potency,[2],inactive
CCOc1ccccc1C(N)=O,Potency,[1],inactive
same,Potency,[2],inactive
Nc1ccc(S(=O)(=O)Nc2cnc3ccccc3n2)cc1,Potency,[1],inactive
C/C=C/C=N/NC(=O)c1ccncc1,Potency,[1],inactive
O=C(NC1CCN(CCc2c[nH]c3ccccc23)CC1)c1ccccc1,Potency,[1],inactive
CCCN(CCC)S(=O)(=O)c1ccc(C(=O)O)cc1,Potency,[1],inactive
same,Potency,[2],inactive
CCCCOC(=O)CC(CC(=O)OCCCC)(OC(C)=O)C(=O)OCCCC,Potency,[1],inactive
same,Potency,[2],inactive
Nc1nc(-c2ccccc2)c(Br)c(=O)[nH]1,Potency,[1],inactive
same,Potency,[2],inactive
Cc1ccc(O)c([C@H](CCN(C(C)C)C(C)C)c2ccccc2)c1,Potency,[1],inactive
same,Potency,[2],inactive
Nc1ccc(S(=O)(=O)NCc2ccccc2)cc1,Potency,[1],inactive
same,Potency,[2],inactive
O=S(=O)(O)c1ccc(O)cc1,Potency,[1],inactive
same,Potency,[2],inactive
